# Assay: High-throughput drug toxicity screening in the BPDCN cell line Gen2.2 (AID 1224824)
# Settings: Gen2.2 BPDCN cells; at 45.8 µM (top of the series) unless noted
# From the text: Blastic plasmacytoid dendritic cell neoplasm (BPDCN) is a rare, aggressive and largely incurable hematologic malignancy originating from plasmacytoid dendritic cells (pDCs). Although an initial response to chemotherapy is common, BPDCN prognosis is extremely poor and most patients relapse with drug-resistant disease leading to a median overall survival of ~1 year after diagnosis. To explore novel potential therapeutic strategies in BPDCN, we performed a high-throughput drug toxicity screening in BPDCN cell liens, using of a library of 1,912 small molecules, enriched for compounds that are either approved or in early stages of development for cancer therapy.
# A total of 500 exponentially growing Gen2.2 cells were seeded per well in 5 uL of media (RPMI + Glutamine, without phenol red plus10% FBS and 1X Pen/Strep) into 1536-well solid white high base tissue culture treated Greiner One Bio Plates (789173-F), using a multidrop combi dispenser and a small sterile cassette. Compounds and controls totaling 23nL per well (negative control DMSO and positive control 9.2 uM Bortezomib-final) were immediately added to the plates using a 1536 head pin tool from Kalypsys. The plates were then covered with stainless steel gasket lids from Kalypsys and incubated for 48 hours at 37C under 95% relative humidity with 5% CO2. After 48 hours, the plates were removed and allowed to reach room temperature before 3 uL of Cell Titer Glo reagent (Promega) were added using an Aurora Flying Reagent Dispenser Bioraptor. The plates were then spun at 1000 rpms to remove bubbles and incubated for 15 minutes at room temperature before reading on a ViewLux using a luminescent filter with a 10 second exposure. The relative luciferase units were used to calculated percent activity using DMSO as 100% and Bortezomib as 0%.
row,Compound,"cell viability, % of control (lower = more cytotoxic) [%]"
1,CN(C)CCN(Cc1ccc(Cl)cc1)c1ccccn1,86.6
2,CC[C@]1(O)C[C@H]2CN(CCC3=c4ccccc4=N[C]3[C@@](C(=O)OC)(c3cc4c(cc3OC)N(C)[C@H]3[C@@](O)(C(N)=O)[C@H](O)[C@]5(CC)C=CCN6CC[C@]43[C@@H]65)C2)C1,14.7
3,Cc1ccc(NC(=O)Nc2cc(C(F)(F)F)ccc2F)cc1Nc1ccc2c(c1)NC(=O)C2=Cc1ccc[nH]1,4.16
4,O=C(O)Cc1cccc(OCCCN(Cc2cccc(C(F)(F)F)c2Cl)CC(c2ccccc2)c2ccccc2)c1,170
5,Cn1c(=O)c(-c2c(Cl)cccc2Cl)cc2cnc(Nc3cccc(C(=O)O)c3)nc21,462
6,CCOC(=O)[C@@H](N)CCC(=O)N[C@@H](CSCc1ccccc1)C(=O)N[C@@H](C(=O)OCC)c1ccccc1,39.6
7,C=CCc1cccc(C=NNC(=O)CN2CCN(Cc3ccccc3)CC2)c1O,67.9
8,COc1cc2c(cc1Cc1cccc(Cl)c1F)c(=O)c(C(=O)O)cn2[C@H](CO)C(C)C,19.1
9,Cc1cnc(-c2cc(N3CCN(C(=O)CCS(C)(=O)=O)CC3)ncc2Cl)c(C)c1,120
10,CCCCCCOC(=O)N=C(N)c1ccc(NCc2nc3cc(C(=O)N(CCC(=O)OCC)c4ccccn4)ccc3n2C)cc1,274
11,CC(C)C[C@@H](C(=O)N[C@H](C(=O)OC1CCCC1)c1ccccc1)[C@H](O)C(=O)NO,6.81
12,CCC(=C(CC)c1ccc(O)cc1)c1ccc(O)cc1,111
13,CCCCCCCCCCCCCCCC(=O)O[C@H]1[C@@H](O)[C@@H](O)[C@@H]([C@H](NC(=O)[C@@H]2C[C@@H](CCC)CN2C)[C@H](C)Cl)O[C@@H]1SC,218
14,O=C(CC12CC3CC(CC(C3)C1)C2)Nc1cccc2nc(NCCNCCO)ccc12,5.97
15,C[C@H]1COC2=C1C(=O)C(=O)c1c2ccc2c1CCCC2(C)C,23.4
16,COc1nccc(-c2c(-c3ccc(F)cc3)ncn2C2CCNCC2)n1,136
17,Cc1cc(CS(=O)(=O)c2ccccc2)cc(OCc2ccc(CN3CCC[C@H]3CO)cc2)c1,318
18,C[C@@H]1CCO[C@H]2Cn3cc(C(=O)NCc4ccc(F)cc4F)c(=O)c(O)c3C(=O)N12,58.3
19,CC[C@H](CC#N)OC(=O)N[C@@H](C)c1cccc(NC(=O)Nc2ccc(-c3cnco3)c(OC)c2)c1,74.3
20,CC(C)[C@H](O)C(=O)N[C@@H](C)C(=O)N[C@@H]1C(=O)N(C)CCc2ccccc21,95.1

row,Compound,"cell viability, % of control (lower = more cytotoxic) [%]"
1,Nc1nc(Cl)nc2c1ncn2[C@@H]1O[C@H](CO)[C@@H](O)[C@H]1F,159
2,Cc1cc2nc3c(=O)[nH]c(=O)nc-3n(CC(O)C(O)C(O)CO)c2cc1C (stereo not given),77.3
3,CCC(c1ccc(O)cc1)C(CC)c1ccc(O)cc1 (stereo not given),149
4,NC(N)=Nc1nc(CSCCC(N)=NS(N)(=O)=O)cs1,171
5,CC(C)n1c(C=C[C@H](O)C[C@H](O)CC(=O)O)c(-c2ccc(F)cc2)c2ccccc21,9.81
6,CN[C@@H]1[C@@H](O)[C@@H](O[C@@H]2[C@@H](O)[C@H](O[C@H]3O[C@H](CN)[C@@H](O)[C@H](O)[C@@H]3O)[C@@H](N)C[C@@H]2NC(=O)[C@@H](O)CN)OC[C@]1(C)O,111
7,COc1nc(C)cnc1NS(=O)(=O)c1cccnc1-c1ccc(-c2nnco2)cc1,379
8,NCC1CCC(C(=O)O)CC1 (stereo not given),110
9,COc1cc(CNC(=O)CCCCC=CC(C)C)ccc1O,145
10,Cc1cc2c(cc1C1(c3ccc(C(=O)O)cn3)CC1)C(C)(C)CCC2(C)C,529
11,O=c1cc(-c2ccc(O)c(O)c2)oc2cc(O)cc(O)c12,264
12,COc1ccc(-c2nc3ccc(C4=NNC(=O)CC4C)cc3[nH]2)cc1 (stereo not given),263
13,NC(=O)c1nnn(Cc2cc(Cl)c(C(=O)c3ccc(Cl)cc3)c(Cl)c2)c1N,390
14,CC(C)=CCCC(C)=CCCC(C)=CCCC(C)=CCCC(C)=CCCC(C)=CCCC(C)=CCCC(C)=CCCC(C)=CCO,132
15,O=C(c1ccc(C=Cc2n[nH]c3ccccc23)cc1)N1CCNCC1,57.2
16,CNc1nc(-c2ccc3c(N)n[nH]c3c2)cc(N2C[C@@H](C(=O)NC3CCCCC3)CC[C@@H]2C)n1,6.94
17,O=C(Nc1ccc(OC(F)(F)F)cc1)c1sccc1NCc1ccnc2ccccc12,42.4
18,CNC(=O)c1cc(COc2nnc(Nc3ccc(Cl)cc3)c3ccoc23)ccn1,159
19,N#CC1(c2cccc(C(=O)Nc3cc(Oc4ccc5nc(NC(=O)C6CC6)sc5n4)ccc3F)c2Cl)CC1,7.3
20,COc1ccc(-c2oc3c(CC=C(C)C)c(O)cc(O)c3c(=O)c2O)cc1,188
